Bioassay records as filed in PubChem BioAssay.
Only a selection was taken, and hits are over-represented in it overall.
HT1080NT lethal – kills 2HG-producing HT-1080-NT fibrosarcoma cells. Potency, µM (titrated, usually from 46.1 µM), inactives show top-dose activity, negative = less viability, most hits filed as cytotoxic. HT-1080-NT fibrosarcoma viability, CellTiter-Glo ATP luminescence, 48 h. hit rate 1.6% among 360,000;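 note: NT is the 2HG producing partner of a matched IDH1 knockdown line; potency is the fitted concentration of half-maximal effect; 0% = DMSO-treated cells and -100% = media-only wells without cells; nearly all actives have a fitted effect of over 55% in size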
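750 cells/well, RPMI + 5% FBS; 2 h settle, compound pin-transfer, 48 h at 37 degrees C. CellTiter-Glo 10 min RT, luminescence. Normalized to DMSO and media-only wells.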
HT1080 IDH1KD tx – HT-1080 IDH1 knockdown cell toxicity (counter line) | hit rate 2% among 360,000 | AID 686971 | HT-1080 IDH1 knockdown viability, ATP luminescence, 48 h | Potency, µM (top dose mostly 46.1 µM), for the others: at the highest dose activity, negative = toxicity, most hits filed as cytotoxic;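 note: potency is the fitted concentration of half-maximal effect; 0% = DMSO wells and -100% = cell-free medium wells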
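CellTiter-Glo luminescence after 48 h compound exposure at 37 degrees C of IDH1-knockdown HT-1080 cells in 5% FBS RPMI. %Activity scaled between DMSO wells and cell-free media wells, with curves fitted and assigned curve classes.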
ALOX12 inh – ALOX12 (human) lipoxygenase inhibition. purified 12hLO, xylenol orange hydroperoxide absorbance. hit rate 1.1% among 580,000. AID 1671190. P18054. Potency, µM (doses to about 108 µM), for the others: at the highest dose activity change, negative = inhibition, usual class: inhibitors; note: potency is the fitted concentration of half-maximal effect
Target sequence (P18054 whole entry, looked up): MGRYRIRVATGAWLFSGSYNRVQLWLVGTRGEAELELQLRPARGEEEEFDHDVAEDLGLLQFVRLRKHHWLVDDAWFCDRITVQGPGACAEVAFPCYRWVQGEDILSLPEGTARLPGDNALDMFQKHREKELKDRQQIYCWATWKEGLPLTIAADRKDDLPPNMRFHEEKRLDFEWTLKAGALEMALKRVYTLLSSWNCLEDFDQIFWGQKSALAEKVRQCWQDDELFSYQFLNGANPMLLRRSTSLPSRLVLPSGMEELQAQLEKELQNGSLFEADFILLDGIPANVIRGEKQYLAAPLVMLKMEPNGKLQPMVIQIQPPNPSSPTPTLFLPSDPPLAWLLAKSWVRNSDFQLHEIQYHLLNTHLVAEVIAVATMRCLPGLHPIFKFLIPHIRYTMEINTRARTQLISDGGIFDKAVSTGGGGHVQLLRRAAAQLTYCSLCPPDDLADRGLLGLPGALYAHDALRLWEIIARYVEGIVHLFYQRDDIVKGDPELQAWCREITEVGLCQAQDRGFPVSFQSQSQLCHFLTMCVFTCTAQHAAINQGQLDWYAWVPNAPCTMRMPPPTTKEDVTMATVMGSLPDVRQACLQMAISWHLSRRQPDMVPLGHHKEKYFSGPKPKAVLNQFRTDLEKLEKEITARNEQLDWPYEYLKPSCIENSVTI
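Purified human 12hLO (150 nM final) in 25 mM Hepes, 0.01% Triton X-100, pH 7.0 was preincubated 15 min at room temperature with compound. Then 40 uM arachidonic acid was added, 30 min. Hydroperoxide was read by Fe-XO absorbance ratio 573/405 nm.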
IL1B secr inh – blocks inflammasome-driven IL-1 beta release; THP-1 LPS/ATP IL-1B secretion, AlphaLISA, 16 h; active compounds read low; activity change, % at 57.5 µM; hit rate 4.7% among 360,000; AID 743279; in the data active = activity change below about -50%; inconclusive = mostly about -30% to -49%
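Secreted IL-1B measured by AlphaLISA bead assay after 16 h compound exposure of THP-1 cells; compounds (final up to 57.5 uM) added 1 h before LPS (250 ng/mL) and ATP (1.25 mM) stimulation; lower signal means less secretion.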
DT40 TDP1 CPT – DT40-hTDP1 cell growth loss with CPT; AID 686979; chicken DT40 Tdp1-/-;hTDP1 cells + 20 nM CPT, ATP luminescence, 48 h; Potency, µM (highest dose often 46.2 µM), inactives show at the highest dose activity change, negative = growth inhibition, most hits filed as inhibitors; hit rate 12% among 420,000; note: potency is the fitted concentration of half-maximal effect; nearly all actives have a fitted effect of over 55% in size
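Cell growth measured by CellTiter-Glo luminescence after a minimum 48 h, 37 C compound exposure with 20 nM CPT in Tdp1-knockout DT40 cells stably expressing hTDP1, seeded 400/well; qHTS titration format.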
TDP1 cell noCPT – qHTS for Inhibitors of human tyrosyl-DNA phosphodiesterase 1 (TDP1): qHTS in cells in absence of CPT | DT40 Tdp1-/- hTDP1 cells, no CPT, ATP luminescence, 48 h | Potency, µM (series often up to 46.2 µM), without a hit: top-dose activity change, negative = growth inhibition, usual class: inhibitors | hit rate 15% among 420,000 | AID 686978, 2013; note: potency is the fitted concentration of half-maximal effect; nearly all actives have a fitted effect of over 55% in size
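Compound effects on proliferation are scored in DT40 Tdp1-/-;hTDP1 cells in the absence of CPT. ATP levels (CellTiter-Glo luminescence) are recorded after a ≥48 hr, 37 °C incubation.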
* marks the source's active call; other numbers are inactive results; ? = inconclusive; / = no result shown; [ ] = another dose, or the depositor's remark. Unless noted, calls come from the whole dose curve; as a rule, active = well fitted curve in the direction sought with a large enough effect; inconclusive = small, poorly fitted or top-dose-only effect, or another doubt; inactive = no such curve, though single readings can be large; an effect the other way counts as inactive or inconclusive. Unless noted, % is set by controls: 0 for no effect and ±100 for the full control effect.

SMILES	HT1080NT lethal	HT1080 IDH1KD tx	ALOX12 inh	IL1B secr inh	DT40 TDP1 CPT	TDP1 cell noCPT
Cn1nc(C(F)(F)F)c2cc(C(=O)Nc3ccc(F)c(Cl)c3)sc21	0%	10%	0%	/	11%	?
COCCOc1ccc(C(=O)/C=C/c2cccc(C#N)c2)cc1OC	/	/	-6%	/	/	/
O=Cc1cc(Cl)c(O)c(Cl)c1	/	/	49%	/	/	/
COc1ccc(CNCCCSc2ncccn2)cc1OC	-3%	-5%	-12%	-8	1%	-18%
CC(C)c1cccc(C(C)C)c1NC(=O)CCN1C(=O)NC2(CCCC2)C1=O	-3%	-4%	-46%	-7	-13%	-5%
Brc1cccc(/C=N/Nc2ccc3ccccc3c2)c1	/	/	5.6µM*	/	/	/
CCN(CC)CCN(CC(=O)Nc1c(C)cc(C)cc1C)C(=O)c1ccccc1	-5%	-3%	0%	-68*	-16%	3%
CCOc1ccc(S(=O)(=O)N2CCN(c3ccccc3F)CC2)c2cccnc12	-2%	-11%	13%	0	21µM*	16µM*
COc1ccc(CN2CCc3nc(N(C)C)[nH]c(=O)c3CC2)c(Cl)c1OC	/	/	43%	/	/	/
Cc1cc(C)c2c(CC(=O)Nc3nnc(C(C)C)s3)coc2c1	/	/	-17%	/	?	?
CCOc1cccc(C2Nc3ccccc3-c3cc(C)nn32)c1O (stereo not given)	/	/	-8%	/	4%	-12%
CC(=O)c1c(C)[nH]c(C(=O)Cn2cnc3ccccc3c2=O)c1C	/	/	-24%	/	/	/
Cn1c(SCC(=O)c2ccc3c(c2)NC(=O)CO3)nc2ccccc21	10%	30%	0%	43	?	?
O=C(c1cccc(F)c1)N(Cc1cc2cc3c(cc2nc1N1CCOCC1)CCC3)CC1CCCO1 (stereo not given)	/	/	17%	/	8%[9.04 µM]	-1%
Cc1cccc(C)c1C(O)c1ncc(-c2ccccc2F)[nH]1 (stereo not given)	-10%	5%	-5%	22	21µM*	?
Cc1cc(Cl)ccc1NC(=O)c1ncoc1-c1ccco1	/	/	2%	/	/	/
Cc1ccncc1C(=O)N1CC(c2nc(CCN(C)C(=O)C3CC3)no2)C1	/	/	13%	/	/	/
O=S(=O)(c1ccccc1)N1CCN(c2nc(-c3cccnc3)nc3ccccc23)CC1	-2%	-6%	-20%	43	?	21µM*
CCc1ccccc1N1CC(C(=O)Nc2cc(S(=O)(=O)N3CCCC3)ccc2Cl)CC1=O (stereo not given)	0%	16%	?	15	?	15µM*
CC(C)C[C@H](NC(=O)c1nc[nH]c1C(=O)NCCCCCNC(=O)OC(C)(C)C)C(=O)OC(C)(C)C	?	?	-3%	-3	?	18µM*
Cc1ccc(C)c(NC(=O)c2nc(S(=O)(=O)Cc3ccc(F)cc3)ncc2Cl)c1	/	/	7%	/	1.5µM*	2.1µM*
Cc1ccc(NC(=O)CN2C(=O)N/C(=C\c3cccn3-c3cccc(C(=O)O)c3)C2=O)cc1	16%	27%	/	8	3%	-28%
COc1ccc(C(=O)c2c3ccc(OC)cc3[n+]([O-])n2CCCC(N)=O)cc1	0%	1%	-8%	26	-1%	-16%
CCCCn1c(-c2ccccc2C)nc2cc3[nH]c(=O)c(C(C)C)nc3cc21	-26%	-6%	11%	-26	21µM*	?
COc1ccc(C(C(=O)NCC2CCCO2)N(Cc2cccs2)C(=O)c2snc(C(N)=O)c2N)cc1 (stereo not given)	-1%	-17%	-4%	10	16µM*	10µM*
SMILES	HT1080NT lethal	HT1080 IDH1KD tx	ALOX12 inh	IL1B secr inh	DT40 TDP1 CPT	TDP1 cell noCPT
COc1cccc(CCNC(=O)c2cnc3sc(N4CCCC4)nn3c2=O)c1	/	/	-1%	/	15µM*	16µM*
CCn1nc(C)cc1-c1nnc(SCC(=O)Nc2ccccc2)n1CCCOC	8%	10%	164%	/	-9%	-19%
COc1ccc(-c2nc(SC(C)C(=O)NCC3CCCO3)n[nH]2)cc1 (stereo not given)	?	?	-6%	38	8.2µM*	9.2µM*
CCN(CC)S(=O)(=O)c1ccc(N=NC2=C(O)CCCC2=O)cc1	0%	2%	-27%	16	1%	7%
Cc1cc(C)c(C)c(S(=O)(=O)N2CCC(C(=O)Nc3ccccc3N3CCOCC3)CC2)c1C	8%	7%	-1%	-7	?	15µM*
Cc1nnc(CN(C)c2ccc(-c3nc(-c4cccc(Cl)c4)no3)cn2)o1	/	/	4%	/	/	/
COc1ccc(NC(=O)c2ccc(S(=O)(=O)N(C)c3ccccc3)cc2)cn1	2%	-2%	-14%	-30	15µM*	?
O=C(NNC(=O)c1ccccn1)c1ccc(OC(F)F)cc1	?	21µM*	10%	51	5.8µM*	4.6µM*
CCn1cc(CN2CCc3ccccc3C2)ccc1=O	/	/	72%	/	/	/
O=C1CN(C(=O)c2cnc3ccccn3c2=O)CCN1Cc1ccc(F)cc1	/	/	48%	/	/	/
CC1(C(=O)NCc2ccccc2Br)CCN1C(=O)Cc1ccc(-c2ccccc2)cc1 (stereo not given)	16µM*	?	9%	-11	?	?
Cc1cc(C2=NNC(=NC3CC3)SC2)c(C)n1-c1c(C)n(C)n(-c2ccccc2)c1=O	1%	0%	-5%	1	-1%	-4%
Cc1ccc(N/N=C/c2ccc(N3CCOCC3)cc2)cc1C	-3%	4%	8.9µM*	-11	23µM*	?
O=C(Nc1cccnc1)c1cc(-c2ccc(Br)cc2)nc2ccccc12	?	?	-9%	-77*	?	?
CCc1n[nH]c2c1/C(=N\O)CC(C)(C)C2	3%	9%	-7%	1	2%	-4%
COc1ccc(C(=O)COc2ccc(C)cc2NC(C)=O)cc1	-12%	-12%	148%	-4	?	21µM*
O=[N+]([O-])c1ccc2[nH]c(=S)sc2c1	?	-19%	?	-22	23µM*	21µM*
CCNc1nc(N)nc(Cl)n1	/	/	2%	/	/	/
O=C(Nc1ccccc1C(=O)O)c1cccc(NC(=O)c2ccc(Br)o2)c1	-6%	-3%	0%	-6	-7%	1.6µM*
COc1ccc(S(=O)(=O)NCCc2nnc3ccc(SCC(=O)Nc4ccccc4C)nn23)cc1	/	/	0%	/	-8%	-16%
COc1cc(=O)n2c(c1C(=O)NC(C)c1ccco1)CCN(C(=O)c1ccccc1SC)CC2 (stereo not given)	/	/	3%	/	-11%	-8%
CCCNC(=O)C(Cc1ccc(I)cc1)NC(=O)C1CC1 (stereo not given)	11%	1%	22%	21	-18%	-19%
